Bioassay records as filed in PubChem.
TDP1 cell noCPT – qHTS for Inhibitors of human tyrosyl-DNA phosphodiesterase 1 (TDP1): qHTS in cells in absence of CPT; DT40 Tdp1-/- hTDP1 cells, no CPT, ATP luminescence, 48 h; Potency, µM (titrated, usually from 46.2 µM), for the others: top-dose activity change, negative = growth inhibition, actives largely listed as inhibitors; actives 15% (n = 420,000); further: potency means the concentration at half of the fitted maximal effect; nearly all actives have a fitted effect of over 55% in size
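Chicken DT40 Tdp1-/- cells stably complemented with human TDP1 were seeded at 400 cells/well with DMSO in place of 20 nM camptothecin. After compound pinning, cells grew at least 48 hr at 37 °C; viability read by CellTiter-Glo luminescence.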
RORgamma inh – qHTS for inhibitors of ROR gamma transcriptional activity; Potency, µM (highest dose often 53.6 µM), inactives show at the highest dose activity change, negative = inhibition, actives largely listed as inhibitors; actives 5.4% (n = 310,000); Drosophila S2 Gal4-RORgamma UAS-luciferase reporter, 20 h; AID 2551, 2010; Nuclear receptor ROR-gamma (Mus musculus), P51450; further: potency means the concentration at half of the fitted maximal effect; nearly all actives have a fitted effect of over 60% in size
Target sequence (P51450 whole entry, looked up, the tested form may be a part): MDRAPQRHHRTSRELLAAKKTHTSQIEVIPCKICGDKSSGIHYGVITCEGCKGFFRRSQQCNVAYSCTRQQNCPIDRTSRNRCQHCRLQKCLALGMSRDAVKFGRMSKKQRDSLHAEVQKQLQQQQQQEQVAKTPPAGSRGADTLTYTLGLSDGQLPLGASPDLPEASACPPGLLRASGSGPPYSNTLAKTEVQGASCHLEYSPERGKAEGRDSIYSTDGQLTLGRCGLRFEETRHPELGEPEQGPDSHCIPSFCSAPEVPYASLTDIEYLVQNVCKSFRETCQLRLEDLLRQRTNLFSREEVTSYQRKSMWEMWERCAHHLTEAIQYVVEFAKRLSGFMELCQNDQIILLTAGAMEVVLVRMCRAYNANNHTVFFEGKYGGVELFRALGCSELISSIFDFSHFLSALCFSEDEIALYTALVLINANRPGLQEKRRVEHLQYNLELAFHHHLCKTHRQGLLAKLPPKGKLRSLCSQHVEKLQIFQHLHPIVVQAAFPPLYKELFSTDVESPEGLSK
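In this cell-based reporter format, copper sulfate (700 uM final) drives Gal4–ROR gamma fusion expression from a metallothionein promoter in Drosophila Schneider cells; compounds preincubated 1 hr, reporter read after 20 hr at ambient temperature.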
DT40 TDP1 CPT – qHTS for Inhibitors of human tyrosyl-DNA phosphodiesterase 1 (TDP1): qHTS in cells in presence of CPT | chicken DT40 Tdp1-/-;hTDP1 cells + 20 nM CPT, ATP luminescence, 48 h | Potency, µM (top dose mostly 46.2 µM), for the others: top-dose activity change, negative = growth inhibition, usual class: inhibitors | actives 12% (n = 420,000) | AID 686979, 2013; further: potency means the concentration at half of the fitted maximal effect; nearly all actives have a fitted effect of over 55% in size
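Chicken DT40 Tdp1-/- cells stably complemented with human TDP1 were seeded at 400 cells/well in medium containing 20 nM camptothecin, exposed to pin-transferred compounds, and grown at 37 °C for at least 48 hr. Viability was read as ATP luminescence.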
IL-1B inflam inh – qHTS for Inhibitors of Inflammasome Signaling: IL-1-beta AlphaLISA Primary Screen | THP-1 LPS/ATP IL-1B secretion, AlphaLISA, 16 h; active compounds read low | activity change, % at 57.5 µM | actives 4.7% (n = 360,000); in the data active means activity change below about -50%; inconclusive means mostly about -30% to -49%
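Secreted IL-1B measured by AlphaLISA bead assay after 16 h compound exposure of THP-1 cells; compounds (final up to 57.5 uM) added 1 h before LPS (250 ng/mL) and ATP (1.25 mM) stimulation; lower signal means less secretion.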
Gal4-VP16 FLuc – VP16 counterscreen qHTS for inhibitors of ROR gamma transcriptional activity. Drosophila S2 Gal4-VP16 UAS-luciferase, luminescence, 20 h. Potency, µM (highest dose often 53.6 µM), inactives show at the top dose activity, negative = inhibition, hits mostly inhibitors. actives 3.5% (n = 310,000). AID 2546, 2010;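 further: Gal4-VP16 expression switched on by copper sulfate through the metallothionein promoter; potency means the concentration at half of the fitted maximal effect; nearly all actives have a fitted effect of over 50% in size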
LDHA block – qHTS assay for inhibitors of human lactate dehydrogenase; L-lactate dehydrogenase A chain (Homo sapiens), P00338; purified LDHA, NADH/diaphorase-resazurin fluorescence; active compounds read low; activity change, % (values are at about 110 or 230 µM); actives 0.15% (n = 480,000); AID 1347041, 2019; in the data active means activity change below about -30%; inconclusive means mostly about -25% to -30%;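 further: plate controls were DMSO wells for no effect and wells without enzyme for full effect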
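Resorufin fluorescence (ex540/em590), read at 0 and 20 min after diaphorase/resazurin addition, reports the NADH left after a 5 min room-temperature reaction of 2 nM human LDH5 with 0.06 mM NADH and 0.2 mM pyruvate.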
* hit, by the source's call; ? = inconclusive; . = no result given; [ ] = dose if it differs, or a comment. Most compounds without a hit are left out; they make up all but 18% or so of the library. Unless noted, the call rests on the fitted dose curve; in most records, active means well fitted curve in the direction sought with a large enough effect; inconclusive means small, poorly fitted or top-dose-only effect, or another doubt; inactive means no such curve, though single readings can be large; an effect the other way counts as inactive or inconclusive. Unless noted, on the % scale 0 is the no-effect control and ±100 the full control effect.

SMILES	TDP1 cell noCPT	RORgamma inh	DT40 TDP1 CPT	IL-1B inflam inh	Gal4-VP16 FLuc	LDHA block
O=C(Cn1c(C(F)(F)F)nc2ccccc21)Nc1ccccc1N1CCOCC1	-26%	18%	-24%	18	9%	-3
O=C(OCc1ccc(Cl)cc1)c1cnc2ccccc2n1	.	.	.	.	.	-2
Cc1ccc(N(CC(=O)N2CCN(c3ccc(F)cc3)CC2)S(=O)(=O)c2c(C)noc2C)cc1	?	40%	15µM*	-16	-1%	-2
CN(C(=O)c1ccc(NC(=O)Cc2cccc(NC(=O)C3CCCN(C(=O)C4CCC4)C3)c2)cc1)C1CCCC1 (stereo unspecified)	?	.	0.18µM*	18	.	-8
CCOC(=O)c1c(CN2CCCCC2)n(C)c2cc(Br)c(OC)cc12	11µM*	-9%	?	-2	-8%	1
COc1cccc(CN2c3ccccc3C3=C(C(c4ccccc4)C(C#N)=C(N)O3)S2(=O)=O)c1 (stereo unspecified)	.	.	.	.	.	-1
O=C(NCc1cccnc1)Nc1ccc(Cl)c(Cl)c1	?	?	-28%	-11	-14%	-1
CC(NC(=O)c1ccc2c(c1)N(Cc1ccccc1)C(=O)c1ccccc1S2=O)c1ccc2c(c1)OCCO2 (stereo unspecified)	.	.	.	.	.	-2
C/C(=N\NC(=O)CN1CCCCC1)c1cccc([N+](=O)[O-])c1	-7%	.	12%	9	.	-3
CSc1cccc(N=Cc2ccc(-c3ccccc3Cl)o2)c1	.	.	.	.	.	24
CC(C)(C)c1ccccc1NC(=O)c1ccc2c(c1)SC1=NS(=O)(=O)CCN12	?	17%	29µM*	-26	-7%	-1
COc1ccc(C(CCN2CCCC2)c2c(O)cc(OC)cc2OC)cc1 (stereo unspecified)	?	-3%	18µM*	-17	-8%	1
COc1ccc(C(=O)Nc2nc3n(n2)C(c2ccc(F)cc2)C=C(c2ccc(Cl)cc2)N3)cc1 (stereo unspecified)	7.3µM*	.	15µM*	.	.	-3
COc1cccc(/C=N/NC(=O)c2[nH]c(C)c(C(=O)N/N=C/c3cccc(OC)c3O)c2C)c1O	3.3µM*	-36%	5.2µM*	50	?	8
O=NN(CC(=O)NN=CC=Cc1ccccc1)CC(=O)NN=CC=Cc1ccccc1	-5%	.	-16%	47	.	-8
Cc1cnc(C(=O)Oc2ccc(-c3ccc(C#N)cc3)cc2)cn1	.	.	.	.	.	3
COC(=O)CN1C(=S)N(c2ccc(Cl)cc2)C(=O)C1CC(=O)Nc1ccc(F)cc1 (stereo unspecified)	?	?	?	8	0%	6
CCn1c(=O)cc(OCC(=O)N2CCN(c3ccc(F)cc3)CC2)c2ccccc21	15µM*	-11%	23µM*	0	-15%	-5
CC1CN(C(=O)Nc2ccc(C(=O)NCCc3ccccc3)cc2)c2ccccc2S1 (stereo unspecified)	?	.	?	.	.	-5
CCOC(=O)C1(Cc2cccc(OC)c2)CCN(Cc2cccc3cnccc23)CC1	?	?	18µM*	-6	?	-1
COc1ccc(-c2nc(-n3c(C)c(C(C)=O)c(C(C)=O)c3C)sc2C)cc1	23µM*	11%	21µM*	-13	-10%	0
O=C(/C=C/c1ccsc1)c1ccccc1	.	.	.	.	.	18
COc1ccc(CN(CC(O)COCc2ccccc2)S(=O)(=O)c2ccccc2Br)cc1OC (stereo unspecified)	16µM*	.	?	-64*	.	-4
O=S(Cc1ccc(F)cc1)Cc1cccc(C(F)(F)F)c1 (stereo unspecified)	.	.	.	.	.	9
O=C(NCCCN1CCCC1)c1cccs1	.	.	.	.	.	3
SMILES	TDP1 cell noCPT	RORgamma inh	DT40 TDP1 CPT	IL-1B inflam inh	Gal4-VP16 FLuc	LDHA block
Cc1ccc(C)c(CN2C(=O)c3ccccc3Sc3ccc(C(=O)NCCCOC(C)C)cc32)c1	21µM*	.	?	.	.	-1
O=C(NC1CCCC1)c1ccc2c(c1)N(Cc1c(F)cccc1Cl)C(=O)c1ccccc1S2	16µM*	.	16µM*	.	.	0
CC1CCC2(CC1)NC(=O)N(CC(=O)Nc1cccc(S(=O)(=O)N(C)c3ccccc3)c1)C2=O (stereo unspecified)	29µM*	.	18µM*	?	.	0
Cc1ccc(NC(=O)Cn2cnc3cc([N+](=O)[O-])ccc3c2=O)cc1	-13%	4%	-18%	1	7%	-1
COC(=O)Oc1ccc(/C=N/NC(=O)CSCc2ccccc2Br)cc1OC	15µM*	?	23µM*	-19	13µM*	-1
O=C1c2ccccc2CCC1C(Sc1ccccc1)c1ccc(Cl)cc1 (stereo unspecified)	.	.	.	.	.	1
Cc1cc(C(=O)NCc2ccccc2Cl)c2c(C)nn(-c3cccc(F)c3)c2n1	21µM*	.	?	.	.	-6
O=C(OCC(=O)N1CCCCCC1)c1ccc(Cl)c(S(=O)(=O)N2CCCC2)c1	?	?	23µM*	-1	-3%	-4
CNC(=S)N/N=C/c1c(C)nn(-c2cccc(Cl)c2)c1Cl	-3%	2µM*	-11%	0	1.3µM*	-3
Cc1ccc(C(CNC(=O)c2cc(-c3ccc4c(c3)CCCC4)on2)N2CCN(C)CC2)o1 (stereo unspecified)	.	.	.	.	.	16
Cc1ccc(NC(=O)COc2ccccc2)cc1S(=O)(=O)N1CCCCCC1	29µM*	.	?	-20	.	-4
CC(C)(C)C1=N/C(=C/c2ccc(OC(F)F)cc2)C(=O)O1	.	.	.	.	.	-2
C=CCNC(=O)c1n[nH]c2c1CC(C(C)(C)CC)CC2 (stereo unspecified)	?	.	?	-2	.	-10
Cc1ccc(S(=O)(=O)N(CC(=O)NCC2CCCO2)c2cccc(C)c2)cc1 (stereo unspecified)	.	.	.	.	.	-3
COC(=O)c1cc(C(=O)c2ccc(C(C)(C)C)cc2)c[nH]1	12µM*	-10%	?	?	2%[10 µM]	-8
Cc1ccccc1CN(C)C(=O)CCc1nc2ccccc2s1	.	.	.	.	.	2
COC(=O)CSc1nc2ccccn2c(=O)c1C=O	2%	-3%	-15%	8	-9%	0
CCOC(=O)c1ccc(NC(=O)CSc2nccn2Cc2ccc(OC)cc2)cc1	?	.	15µM*	.	.	-4
